Source: PubChem BioAssay (NCATS)
Inconclusive results are not listed. Unmarked numbers belong to inactive results. Activity calls are given as the source filed them. Calls follow the shape of the full dose curve.

assay: Confirmatory qHTS to identify inhibitors of SARS-CoV-2 cell entry (AID 1645844); settings: SARS-CoV-2 pseudotyped particle cell entry, luciferase; series mostly up to 57.2 µM; activity, negative = inhibition: at the top concentration; also: nearly all actives have a fitted effect of over 45% in size
Source text: Assay Provider: Wei Zheng, Ph.D.
National Center for Advancing Translational Sciences, National Institute of Health, Rockville, MD.
SARS-CoV-2 spike protein, within the viral envelope, mediates viral attachment and infection of host cells. The SARS-CoV-2 spike protein specifically binds to the host receptor ACE2 (Angiotensin-converting enzyme 2). This interaction promotes endocytosis of the viral particle, additional events lead to viral-host cell membrane fusion and release of the viral contents, allowing viral replication.
While SARS-CoV-2 requires BSL-3 facilities for live virus work, pseudotyped partices (PP) that incorporate SARS-CoV-2 spike proteins without replication elements could facilitate studies on viral entry mechanisms in a BSL-2 setting. This PP cell entry assay could also enable screening of small molecule compound libraries in BSL-2 setting to identify inhibitors of SARS-CoV-2 cell entry.
SEQUENCE No. (e.g., 1, 2, 3, etc.); […] (e.g., Cells, Incubation, Reagent, etc.); VALUE and DESCRIPTION.
1. Cells. Seed 1500 HEK293-ACE2 cells (Expi293F with stable expression of human ACE2) in 2 uL/well media (DMEM, 10% FBS, 1x L-glutamine, 1x Pen/Strep, 1 ug/ml puromycin) in white 1536-well assay plates (Greiner #782073).
2. Incubation. Incubate at 37C with 5% CO2 overnight (~16 h).
3. Compounds. Dispense 23 nL/well compounds in DMSO via pin transfer.
4. Incubation. Incubate for 1 hr at 37C 5% CO2.
5. Reagent. Dispense 2 uL/well of SARS-CoV-2-S pseudotyped particles (PP). [a] PPs are produced with murine leukemia virus pseudotyping). [b] SARS-CoV-2-S is Wuhan-Hu-1 sequence (BEI #NR-52420) with C-terminal 19 amino acid truncation.
6. Centrifugation. […]
7. Incubation. Incubate at for 48 hr at 37C 5% CO2
8. Centrifugation. Remove supernatant with gentle centrifugation using a Blue Washer (BlueCat Bio).
9. Reagent. Dispense 4 uL/well of Bright-Glo Luciferase detection reagent (Promega #E2620).
10. Incubation. Incubate for 5 min at room temperature.
11. Detection. Read luminescence signal (Viewlux plate reader, PerkinElmer). Data was normalized with wells containing SARS-CoV-2-S PP as 100%, and wells containing bald PP (no fusion protein) as 0%.
% is scaled to controls: 0 for no effect and ±100 for the full control effect; potency is read from the fitted curve at half-maximal effect.

Structure (SMILES) | Potency | outcome | activity, negative = inhibition
C[C@@]1(c2ncncc2F)NC(=O)c2cc(-c3cn[nH]c3)ccc21 | 3040 nM (active) |  | 
CO[C@H]1CCC(O[C@H]2C[C@H]([C@]3(C)CC[C@]4(C[C@H](O)[C@@H](C)[C@@H]([C@@H](C)/C=C(\C)C(=O)[C@H](C)C[C@H](C)C(=O)O)O4)O3)O[C@]3(O[C@@H]([C@H]4O[C@@](O)(CO)[C@H](C)C[C@@H]4C)C[C@@H]3C)[C@@H]2C)O[C@@H]1C (stereo not given in full) | 681 nM (active) |  | 
O=C1NC(=O)C(c2cnc3ccccn23)=C1c1cn2c3c(cc(F)cc13)CN(C(=O)N1CCCCC1)CC2 | 2150 nM (active) |  | 
CCOc1ccc2c(c1)C(C)=CC(C)(C)N2 | 31200 nM (active) |  | 
O=C(Nc1ccnc(NC(=O)C2CC2)c1)c1c(Cl)cccc1Cl | 1920 nM (active) |  | 
C=C1C/C(=C\C=C2/CCC[C@]3(C)[C@@H]([C@H](C)/C=C/C(C)C(C)C)CC[C@@H]23)[C@@H](O)C[C@@H]1O (stereo not given in full) | 541 nM (active) |  | 
COc1cc2c3c(n(CCCn4ccnc4)c(=O)c2cc1OC)-c1cc2c(cc1C3=O)OCO2 | 48.2 nM (active) |  | 
CC[C@@]1(O)C(=O)OCc2c1cc1n(c2=O)Cc2c-1nc1ccccc1c2CCNC(C)C | 5.4 nM (active) |  | 
COc1cc([C@@H]2c3cc4c(cc3C(O[C@@H]3O[C@@H]5CO[C@@H](c6cccs6)OC5[C@H](O)[C@H]3O)C3COC(=O)[C@@H]32)OCO4)cc(OC)c1O (stereo not given in full) | 48.2 nM (active) |  | 
CCCCN=C(N)NC(=N)N |  | inactive | 
O=C(/C=C\n1cnc(-c2cc(C(F)(F)F)cc(C(F)(F)F)c2)n1)NNc1cnccn1 | 3040 nM (active) |  | 
Cc1cnc(Nc2ccc(F)cc2Cl)nc1-c1c[nH]c(C(=O)NC(CO)c2cccc(Cl)c2)c1 (stereo not given) | 3830 nM (active) |  | 
CCOC(=O)N[C@@H]1CC[C@@H]2[C@@H](C1)C[C@H]1C(=O)O[C@H](C)C1[C@H]2/C=C/c1ccc(-c2cccc(F)c2)cn1 (stereo not given in full) | 7640 nM (active) |  | 
O=c1[nH]c([C@@H]2CCCN2)nc2c1oc1ccc(Cl)cc12 | 5410 nM (active) |  | 
CCN1CCN(Cc2ccc(Nc3ncc(F)c(-c4cc(F)c5nc(C)n(C(C)C)c5c4)n3)nc2)CC1 | 5410 nM (active) |  | 
COc1ccc(-c2ccc3c(N4CCOC[C@@H]4C)nc(N4CCOC[C@@H]4C)nc3n2)cc1CO | 681 nM (active) |  | 
C=CC(=O)N1CC[C@@H](Oc2nc(Nc3ccc(N4CCC(N5CCN(C)CC5)CC4)cc3)c(C(N)=O)nc2CC)C1 | 2350 nM (active) |  | 
O=C1[C@@H]2[C@H]3CC[C@H](C3)[C@@H]2C(=O)N1C[C@@H]1CCCC[C@H]1CN1CCN(c2nsc3ccccc23)CC1 | 12100 nM (active) |  | 
Nc1ccn([C@@H]2C(F)=C(CO)[C@@H](O)[C@H]2O)c(=O)n1 | 1520 nM (active) |  | 
CS(=O)(=O)N1CCC(NC(=O)c2[nH]ncc2NC(=O)c2c(Cl)cccc2Cl)CC1 | 34.1 nM (active) |  | 

Structure (SMILES) | Potency | outcome | activity, negative = inhibition
CC(CN(C)C)CN1c2ccccc2Sc2ccc(C(F)(F)F)cc21 (stereo not given) | 15200 nM (active) |  | 
O=C(NCc1ccccc1)[C@H](Cc1ccccc1)NC(=O)[C@H]1O[C@@H]1C(=O)NCCc1ccc(O)cc1 | 1360 nM (active) |  | 
NCCNc1ccc(NCCN)c2c1C(=O)c1ccncc1C2=O | 1520 nM (active) |  | 
CC/C(=C(/c1ccc(O)cc1)c1ccc(OCCNC)cc1)c1ccccc1 | 17100 nM (active) |  | 
CCNCCS(=O)(=O)NC[C@@]1(c2ccccc2)SC(NC(=O)C(C)(C)C)=NN1C(=O)C(C)(C)C | 60.7 nM (active) |  | 
C[C@H]1[C@H](OC(=O)CCC(=O)O)O[C@@H]2O[C@@]3(C)CC[C@H]4[C@H](C)CC[C@@H]1[C@@]24OO3 | 1360 nM (active) |  | 
O=C(CCCCCCC(=O)N/N=C/c1ccc(N(c2ccccc2)c2ccccc2)cc1)NO | 8790 nM (active) |  | 
CCOc1nc2cccc(C(=O)OC(C)OC(=O)OC3CCCCC3)c2n1Cc1ccc(-c2ccccc2-c2nn[nH]n2)cc1 (stereo not given) | 2410 nM (active) |  | 
CCc1cc(C(N)=O)ccc1-n1nc(C(C)C)c2c(-n3cnc(-c4cnn(C)c4)c3)ccnc21 | 10800 nM (active) |  | 
CCCCCCCCCCCCCCCCCCCCCC(=O)Nc1ccn([C@@H]2O[C@H](CO)[C@@H](O)[C@@H]2O)c(=O)n1 |  |  | 4.85% [at 33.8 µM]
Cc1c(-c2ccc(-c3ccccc3F)cc2)nc2ccc(F)cc2c1C(=O)O | 108 nM (active) |  | 
CO[C@@H]1[C@H](C)OC(O[C@H]2CC(Oc3cc4cc5c(c(O)c4c(O)c3C)C(=O)[C@@H](OC3C[C@@H](OC4C[C@H](OC6C[C@](C)(O)[C@@H](OC(C)=O)[C@H](C)O6)[C@@H](O)[C@H](C)O4)[C@H](O)[C@@H](C)O3)[C@H]([C@@H](OC)C(=O)[C@@H](O)[C@H](C)O)C5)O[C@@H](C)[C@H]2OC(C)=O)C[C@@H]1O (stereo not given in full) | 21.5 nM (active) |  | 
CC(C)OC(=O)CCC/C=C\C[C@@H]1[C@@H](/C=C/[C@@H](O)COc2cccc(C(F)(F)F)c2)[C@H](O)C[C@@H]1O | 21500 nM (active) |  | 
C=C1C[C@H]2C=Nc3cc(OCCCOc4cc5c(cc4OC)C(=O)N4CC(=C)C[C@H]4C=N5)c(OC)cc3C(=O)N2C1 | 1.5 nM (active) |  | 
Nc1ncc(C(=O)NC2CN(C(=O)C3CC3)C2)c2ccc(-c3cccc(F)c3)nc12 | 2710 nM (active) |  | 
O=C(c1ccc(Nc2nc(C3CC3)cn3c(-c4cn[nH]c4)cnc23)c(F)c1)N1CCOCC1 | 3410 nM (active) |  | 
O=C(O)c1ccc(-c2c[nH]c3ncc(-c4ccccc4)cc23)cc1C1CCCC1 | 1360 nM (active) |  | 
COc1ccc(N(C)c2nc(C)nc3ccccc23)cc1 | 6810 nM (active) |  | 
C=CC(=O)N[C@H]1CN(c2nc(Nc3cn(C)nc3OC)c3ncn(C)c3n2)C[C@@H]1F |  |  | -33.6%
CCN(CC)Cc1cc(Nc2ccnc3cc(Cl)ccc23)ccc1O | 3830 nM (active) |  | 
